The values below come from the OligoGym collection.
Further: reference of the scale not given here.

For the first assay, the target named is UTS2D. Description: pooled miR-30 sensor sort-seq; sequence = guide strand. The conditions noted are these: shRNA.
In the case of TTGTAAAAAAATCAACACGGAT, the sensor-assay potency score (higher = more potent) is -1.39.
As to ATTTTTATTCAGTAGAGCCAGC, the sensor-assay potency score (higher = more potent) was -1.2.
The same measure, in the same setting: with TTAGGAGTCCAAAGCAAACAGT the figure was -1.23.
The same measure, in the same setting: to TTGTATATTTTTTATCTGGAAA belongs -1.16; to ATTTGTATATTTTTTATCTGGA, -0.591.

For the next assay, the target named is UXS1. The description is as above. The following applies: shRNA.
In turn, TTAACTGAGCAAATTCTAGGAT had a sensor-assay potency score (higher = more potent) of 0.0899.
For the sequence TATCTGGTCAACCTCGATGTAG, the sensor-assay potency score (higher = more potent) was -1.33.
The sequence TAATTAACTGAGCAAATTCTAG displayed a sensor-assay potency score (higher = more potent) of -1.25.
Turning to TAGATCGCTGACGTACTGGAAC, the sensor-assay potency score (higher = more potent) was -0.778.
For the sequence TAACTGAGCAAATTCTAGGATT, the sensor-assay potency score (higher = more potent) was -0.862.
On the same count and under the same terms, with TTTTAGTTCACCATTTTCCTGG the figure was 0.218; with TAGGATTGTGTGTTCTTCTGGG, 0.906; with TTTGTTTAAACCTTCCTCCAGC, -0.24.
With TTCAACCATCTCTTCAATCTTG, the sensor-assay potency score (higher = more potent) was -0.0638.
TATACATGTAGTTTGGAGGGGA gave a sensor-assay potency score (higher = more potent) of 0.245.
Consider TTGTCTGAGACCCGGATCCGTA, for which the sensor-assay potency score (higher = more potent) is -1.19.
On to TTAGTGGTTCAACCATCTCTTC, for which the sensor-assay potency score (higher = more potent) is -1.31.
